Experimental data from PubChem BioAssay AID1159580 (chemical genetic matrix, 2015).
Among all 5,500 compounds or so, about 2,000 (36%) were called active. Inconclusive results (about 18%) are left out. Cut-off read from the data, not from the text of the source: active = normalized growth mostly below about 0.91 (no sharp cut-off); inconclusive = no clear call, values can overlap the other calls; inactive = mostly above about 0.92. The list shows a part of the results.

Assay: chemical genetic growth profiling, strain panel (AID 1159580);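 note: tested at 20 µM; growth read once vehicle control cultures reached saturation at 30 °C; 1 = growth at the plate median or of vehicle wells; lower values mean less growth of the strain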
Conditions: S. cerevisiae deletion strains, growth OD

Measured: normalized growth

Cc1nc(N)cc(C[n+]2csc(CCO)c2C)n1
inactive: locus YAL021C, strain ccr4, active compounds read low 0.946 | locus YAL026C, strain drs2, active compounds read low 0.974 | locus YAL030W, strain snc1, active compounds read low 0.981 | locus YBL061C, strain skt5, active compounds read low 0.983 | locus YBR009C, strain hhf1, active compounds read low 0.979 | locus YBR023C, strain chs3, active compounds read low 0.998 | locus YBR171W, strain sec66, active compounds read low 0.971 | locus YBR231C, strain swc5, active compounds read low 0.987 | locus YBR279W, strain paf1, active compounds read low 0.985 | locus YCL011C, strain gbp2, active compounds read low 0.966 | locus YCL016C, strain dcc1, active compounds read low 0.992 | locus YCL061C, strain MRC1, active compounds read low 0.977 | locus YCL069W, strain vba3, active compounds read low 0.981 | locus YCR088W, strain abp1, active compounds read low 0.98 | locus YDL005C, strain med2, active compounds read low 0.984 | locus YDL040C, strain nat1, active compounds read low 0.988 | locus YDR001C, strain nth1, active compounds read low 0.974 | locus YDR069C, strain doa4, active compounds read low 0.984 | locus YDR137W, strain rgp1, active compounds read low 0.966 | locus YDR159W, strain sac3, active compounds read low 0.965 | locus YDR195W, strain ref2 0.944 | locus YDR297W, strain sur2, active compounds read low 0.979 | locus YDR334W, strain swr1, active compounds read low 0.955 | locus YDR335W, strain msn5, active compounds read low 0.966 | locus YDR392W, strain spt3, active compounds read low 0.973 | locus YEL003W, strain gim4, active compounds read low 0.971 | locus YEL037C, strain rad23, active compounds read low 0.967 | locus YEL061C, strain CIN8 (second series), active compounds read low 0.974 | locus YER015W, strain faa2, active compounds read low 0.975 | locus YER016W, strain bim1, active compounds read low 0.979 | locus YER111C, strain swi4, active compounds read low 0.992 | locus YER155C, strain BEM2 (second series), active compounds read low 0.975 | locus YFR010W, strain ubp6, active compounds read low 0.962 | locus YGL167C, strain pmr1, active compounds read low 0.973 | locus YGL173C, strain kem1, active compounds read low 0.979 | locus YGL227W, strain vid30, active compounds read low 0.987 | locus YGL240W, strain doc1, active compounds read low 0.98 | locus YGL253W, strain hxk2, active compounds read low 0.986 | locus YHR013C, strain ard1, active compounds read low 0.986 | locus YHR027C, strain rpn1, active compounds read low 0.988 | locus YHR030C, strain SLT2, active compounds read low 0.954 | locus YHR079C, strain IRE1, active compounds read low 0.942 | locus YHR142W, strain chs7, active compounds read low 0.963 | locus YJL092W, strain hpr5, active compounds read low 0.966 | locus YJL095W, strain BCK1 (second series), active compounds read low 0.978 | locus YJL095W, strain BCK1, active compounds read low 0.968 | locus YJL115W, strain asf1, active compounds read low 0.969 | locus YJL129C, strain trk1, active compounds read low 0.965 | locus YJL154C, strain vps35, active compounds read low 0.988 | locus YJL164C, strain tpk1, active compounds read low 0.985 | locus YJL166W, strain qcr8, active compounds read low 0.981 | locus YJL187C, strain SWE1, active compounds read low 0.99 | locus YJR066W, strain TOR1, active compounds read low 0.932 | locus YKL160W, strain elf1, active compounds read low 0.981 | locus YKR026C, strain gcn3, active compounds read low 0.97 | locus YKR091W, strain srl3, active compounds read low 0.978 | locus YLL001W, strain dnm1, active compounds read low 0.983 | locus YLL026W, active compounds read low 0.988 | locus YLL041C, strain sdh2, active compounds read low 0.98 | locus YLR027C, strain aat2, active compounds read low 0.986 | locus YLR113W, strain HOG1, active compounds read low 0.941 | locus YLR221C, strain rsa3, active compounds read low 0.982 | locus YLR258W, strain gsy2, active compounds read low 0.986 | locus YLR262C, strain YPT6 (second series), active compounds read low 0.992 | locus YLR320W, strain mms22, active compounds read low 0.988 | locus YLR342W, strain FKS1, active compounds read low 0.991 | locus YLR357W, strain rsc2, active compounds read low 0.99 | locus YLR370C, strain arc18, active compounds read low 0.979 | locus YLR384C, strain iki3, active compounds read low 0.983 | locus YML120C, strain ndi1, active compounds read low 0.962 | locus YMR058W, strain fet3, active compounds read low 0.969 | locus YMR125W, strain sto1, active compounds read low 0.946 | locus YMR129W, active compounds read low 0.97 | locus YMR205C, strain PFK2, active compounds read low 1.01 | locus YMR231W, strain pep5, active compounds read low 0.992 | locus YNL071W, strain lat1, active compounds read low 0.988 | locus YNL183C, strain NPR1, active compounds read low 0.926 | locus YNL209W, strain ssb2, active compounds read low 0.981 | locus YNL248C, strain rpa49, active compounds read low 0.948 | locus YNL322C, strain KRE1 (second series), active compounds read low 0.964 | locus YNR049C, strain mso1, active compounds read low 0.978 | locus YOR001W, strain rrp6, active compounds read low 0.95 | locus YOR070C, strain gyp1, active compounds read low 0.998 | locus YOR080W, strain dia2, active compounds read low 0.971 | locus YOR083W, strain WHI5, active compounds read low 0.969 | locus YOR106W, strain vam3, active compounds read low 0.972 | locus YOR231W, strain MKK1, active compounds read low 0.96 | locus YOR265W, strain rbl2, active compounds read low 0.983 | locus YOR270C, strain vph1, active compounds read low 0.94 | locus YOR290C, strain snf2, active compounds read low 0.975 | locus YPL051W, strain arl3, active compounds read low 0.996 | locus YPL078C, strain atp4, active compounds read low 0.976 | locus YPL106C, strain sse1, active compounds read low 0.953 | locus YPL240C, strain hsp82, active compounds read low 0.972 | locus YPL256C, strain CLN2, active compounds read low 0.95
